The source of these data is PubChem BioAssay (NCI).

Structures are written as SMILES. Compounds without any hit were thinned out: in the full panel of roughly 83,000, 20% have a hit.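 Results are percent growth after 48 hours of single-concentration exposure. 100 means growth as in untreated cells, lower positive values show inhibition; negative values down to -100 show cell death.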 Calls of active or inactive are those of the source. The calls were made as follows: active = growth percent below 10; inactive = the rest.

For the experiment, the system named is ACHN renal. The experiment is described as follows: NCI-60 one-dose screen, 48 h (100 = growth as untreated, 0 = no growth, -100 = all killed). As to conditions: 10 µM unless noted.
Take `CCN(C(=O)Nc1cccc2ccccc12)c1ccccc1`: the growth was 99.5% (inactive).
For `CCCCCCCCCCC(C(O)c1ccccc1)N1CCCCC1` (centres undefined) the value was 42.1% (inactive); for `CC1CN(CCCOC(=O)Nc2ccc(Cl)cc2)CCN1C(C)(C)C` (centres undefined), 133% (inactive).
For `Cc1ccc(/C=C/C(=N/N=C(N)N)c2ccccc2)cc1` the value was 48.5% (inactive).
In the case of `O=C(Nc1ccc(Br)cc1)Nc1ccccc1Cl`, the growth was 84.4% (inactive).
The value for `CC1C2CCC(C2)C1COCCOCCO` (centres undefined) was 106% (inactive); that for `O=C1Cc2c([nH]c3ccc([N+](=O)[O-])cc23)-c2ccccc2N1` was 11.5% (inactive).
For `CCN(CC)CCCC(C)Nc1cnc(C(=O)Nc2ccc(Cl)c3cccnc23)cn1` (centres undefined) the value was -54.8% (active); for `CC(=O)c1nn(-c2ccccc2)/c(=N\N=C\c2coc3ccc(F)cc3c2=O)s1`, 94% (inactive).
The value for `Cc1c(O)c(=O)n(-c2ccccc2)n1C` was 96.5% (inactive); that for `CSC(=S)N/N=C(\C)c1ccccn1` was 14.8% (inactive); that for `CN1CCN(Cc2ccc(NC(=O)c3cncc(C#Cc4cnc5cccnn45)c3)cc2C(F)(F)F)CC1` was 5.04% (active).
For the compound `O=C1c2ccccc2C(=O)c2c1oc1ccc3ccccc3c21`, the growth was 79.4% (inactive).
Turning to `CN(C)c1ccc(/C=N/Nc2nnc3n2N=C(c2ccc(Cl)cc2)CS3)cc1`, the growth was 99.5% (inactive).
For `C#CC[C@@H]1C[C@]2(C)[C@H]3CC=C4[C@H]5CC(C)(C)CC[C@]5(C(=O)NCCCCN)CC[C@@]4(C)[C@]3(C)CC[C@H]2C(C)(C)[C@H]1OC(C)=O` the value was -91.6% (active); for `COc1ccc(C(=O)C(CN(C)C)c2ccccc2)cc1` (centres undefined), -71.4% (active).
For `C#CC[C@@H]1C[C@]2(C)[C@H]3CC=C4[C@H]5[C@@H](C)[C@H](C)CC[C@]5(C(=O)NCCCCCCCCN)CC[C@@]4(C)[C@]3(C)CC[C@H]2C(C)(C)[C@H]1OC(C)=O` the value was 85.8% (inactive); for `CCCCNCC(O)c1cc2c(Cl)cc(Cl)cc2c2cc(C(F)(F)F)ccc12` (centres undefined), -78.7% (active); for `COc1ccc(/C(=C\c2ccc3c(c2)OCO3)C(=O)Nc2nc3ccccc3s2)cc1`, 96.6% (inactive).
The value for `Nc1ccc(N(O)/C=C2\C=CC=CC2=O)cc1N` was 76.3% (inactive); that for `Fc1[nH]nc2ccc([C@@H]3Nc4ccc5[nH]ncc5c4[C@H]4C5CCC(C5)[C@@H]34)cc12` (some centres undefined) was 43.7% (inactive).
Regarding `Cc1c(-c2ccc(-c3ccccc3F)cc2)nc2ccc(F)cc2c1C(=O)O`, the growth was 36.5% (inactive).
The value for `C=C(C)[C@@H]1CC[C@]2(C)[C@H](CC=C3[C@@H]4C[C@](C)(C(=O)N5CCN(C)CC5)CC[C@]4(C)CC[C@]32C)[C@@]1(C)CCC#N` was 80.4% (inactive); that for `CNCc1cccc2c1OCCOCCOCCC(C)S(=O)(=O)c1ccc(cc1)-c1cnc(N)c(n1)C(=O)N2` (centres undefined) was 18.9% (inactive).
